Compound activity: PubChem, National Center for Advancing Translational Sciences (NCATS)
KB-V1 MDR tox = kills drug-selected multidrug resistant KB-V1 cells; hit rate 3.4% among 400,000; KB-V1 MDR cells viability, CellTiter-Glo, 72 h; Potency, µM (doses to about 46.1 µM), most hits filed as cytotoxic; AID 1347076; note: % is set by controls: 0 for no effect and ±100 for the full control effect; nearly all actives have a fitted effect of over 60% in size
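Cells of the MDR subline KB-V1 are plated, dosed with compound at multiple concentrations, and incubated 72 h at 37 degrees C; CellTiter-Glo is then added and luminescence read after 10 min.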
SW480 rereplic = DNA re-replication induction in SW480 cells; Potency, µM (series often up to 46.1 µM), without a hit: top-dose re-replication activation, usual class: activators; SW480 DNA re-replication, Hoechst DNA content imaging, 48 h; AID 624297; hit rate 1.8% among 340,000; note: % of control where 0% means no effect; nearly all actives have a fitted effect of over 55% in size
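Quantitative HTS format with DMSO vehicle controls; 48 hr drug incubation at 37 C, then 40 min Hoechst staining and scanning imager measurement at 405 nm excitation.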
PINK1 expr mod = changes PINK1 expression; PINK1 immunofluorescence, high-content cytometry, 24 h; Potency, µM (titrated, usually from 76.6 µM), inactives show at the top dose activation (PINK1 increase), most hits filed as activators; hit rate 0.2% among 410,000; AID 624263; active = well fitted activation curve with a large enough effect; inconclusive = small, poorly fitted or top-dose-only effect; cell line not stated here; note: % of control where 0% means no effect; nearly all actives have a fitted effect of over 65% in size
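Measures PINK1 amount and localization on or inside mitochondria by immunofluorescence. Stable cells get compounds at 5 concentrations for 24 hours before fixation and staining; CCCP controls included.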
KB-3-1 cytotox = kills parental KB-3-1 adenocarcinoma cells; AID 1347075; KB-3-1 viability, CellTiter-Glo ATP luminescence, 72 h; Potency, µM (top dose mostly 46.1 µM), actives largely listed as cytotoxic; hit rate 1.4% among 400,000; note: % is set by controls: 0 for no effect and ±100 for the full control effect; nearly all actives have a fitted effect of over 60% in size
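Luminescent ATP read-out (CellTiter-Glo) measures survival of drug-naive KB-3-1 cells after 72 h compound exposure at 37 °C. Titration series was screened from lowest to highest concentration, with DMSO vehicle plates as background controls.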
MCF10A rerep = induces DNA re-replication in MCF 10a normal breast cells; hit rate 2.9% among 350,000; Potency, µM (series often up to 46.1 µM), inactives show at the top dose activity, positive = re-replication, actives largely listed as activators; AID 624296; MCF 10A DNA re-replication, Hoechst nuclear intensity, 48 h; note: % of control where 0% means no effect; nearly all actives have a fitted effect of over 50% in size
Active calls of the source: *; i = inactive; u = inconclusive; x = no result shown; ! = not confirmed by another sample; [ ] = remark or other dose. Rows were chosen to be rich in hits. Some 6.7% of all compounds tested hit in one or more screens of this group. Unless noted, calls come from the whole dose curve; as a rule, active = well fitted curve in the direction sought with a large enough effect; inconclusive = small, poorly fitted or top-dose-only effect, or another doubt; inactive = no such curve, though single readings can be large; an effect the other way counts as inactive or inconclusive. Potency is the fitted concentration of half-maximal effect.

SMILES | KB-V1 MDR tox | SW480 rereplic | PINK1 expr mod | KB-3-1 cytotox | MCF10A rerep
CC(=O)NC(c1ccccc1)c1nc(-c2cccc(C#N)c2)cs1 (configuration not stated) | i | x | -0.2% | i | x
CCN(CC)S(=O)(=O)c1ccc(NC(=O)CSc2nnc3c(n2)[nH]c2ccccc23)cc1 | x | x | 9.2% | x | x
COc1ccc2c(c1)CCC1=C2NC(=S)NC1c1ccc(N(C)C)cc1 (configuration not stated) | u | 12.5% | -0.3% | u | 20.6µM*
CN(C)C(=O)COc1ccccc1C(=O)OCC(=O)Nc1ccc(Oc2ccc(Br)cc2)cc1 | i | x | 0.5% | i | x
CCOC(=O)N1CCN(C(=O)c2ccccc2-c2ccccc2)CC1 | 4.61µM* | 10.3µM* | 4.8% | 4.61µM* | 8.2µM*
CC(C)N=C(N)/N=C(\N)Nc1ccc(Cl)cc1 | x | -6.5%[20.6 µM] | x | x | 0.8%[20.6 µM]
Fc1ccc(C2c3cccn3CCN2C(=S)Nc2cccc(Br)c2)cc1 (configuration not stated) | u | -0.9% | u | u | 23.1µM*
Cc1ccc(C(=O)Nc2cc(C(C)C)c(O)c(C(C)C)c2)cc1 | 16.4µM* | -0.9% | 1.5% | u | -2.0%
O=C1CCC(C(=O)OCC(=O)N2N=C3/C(=C/c4ccccc4)CCCC3C2c2ccccc2)N1 (configuration not stated) | u | -2.4% | -1.0%[38.3 µM] | 20.6µM* | 23.0%
COc1ccc(NC(=O)N(C)C[C@H]2Oc3c(NC(=O)C4CC4)cccc3C(=O)N([C@H](C)CO)C[C@@H]2C)cc1 | i | -14.9%[9.22 µM] | 1.9% | i | -3.9%
O=C(Cn1ncc(Cl)c(Cl)c1=O)N1CCN(Cc2ccccc2)CC1 | i | 14.7% | 0.5% | u | 4.11µM*
Nc1cc(N)nc(SCc2ccccc2)n1 | i | 0.9% | 2.1%[38.3 µM] | i | -1.2%
COc1cc(C(=O)Nc2sc3c(c2C#N)CCN(C(C)=O)C3)cc(OC)c1OC | i | 0.2% | 14.0% | u | 11.1%
COC(=O)C1=C(C)N(Cc2ccccc2)C(=NCc2cccc(Cl)c2)N[C@H]1c1cccc(F)c1 | 20.6µM* | u | -2.2% | u | u
CN(CC(=O)N1CC=C(c2ccccc2)CC1)S(=O)(=O)c1ccc2c(c1)c(=O)n(C)c(=O)n2C | i | -3.3% | 7.5% | i | 14.6%
Cc1ccc(CNc2ncnc3cc(Cl)ccc23)o1 | 20.6µM* | 2.9% | 1.3% | u | -15.4%
Oc1ccc(Nc2nc(N3CCCC3)c3ccccc3n2)cc1 | i | u | 1.9% | 9.2µM* | u
OCC1(CCOc2ccccc2)CCN(C2Cc3ccccc3C2)CC1 | i | -0.3% | 2.7% | i | 18.4µM*
CCN(Cc1ccccc1)C(c1cc2cc(C)cc(C)c2[nH]c1=O)c1nnnn1CCOC (configuration not stated) | i | 5.4% | 9.8% | i | 1.3%
CSc1ccc(/C=N\Nc2nncn2N)cc1 | i | 7.4% | -0.2% | i | u
O=C(CSc1oc(-c2ccc(F)cc2)nc1S(=O)(=O)c1ccccc1)NC1CCCCC1 | i | x | 0.8% | i | x
CC1=Nc2cc(C(=O)NCc3ccccc3Cl)ccc2Sc2c(C)ccc(C)c21 | 1.46µM* | x | 0.9% | 1.03µM* | x
COc1cc(C(=O)N2CCCC(C)(C(=O)NS(=O)(=O)C3CC3)C2)cc(OC)c1OC (configuration not stated) | i | x | 0.1% | i | x
CSc1ccc(NC(=O)C2CCN(c3ncccn3)CC2)cc1 | i | x | 2.6% | i | x
O=C(Cn1cnc2c(cnn2-c2ccc(F)cc2)c1=O)NCc1ccco1 | 8.2µM* | u | 6.6% | 9.2µM* | 14.6µM*
SMILES | KB-V1 MDR tox | SW480 rereplic | PINK1 expr mod | KB-3-1 cytotox | MCF10A rerep
CCc1nnc(NC(=O)/C=C/c2ccco2)s1 | i | -11.1% | 1.3% | i | -2.3%
O=C(/C=C/c1ccco1)Nc1nnc(-c2ccco2)s1 | u | u | 12.9% | u | 5.8µM*
COc1ccc(COc2cc(-c3cccc(OC)c3)nc3ccc(NC(=O)c4ccc(C)cc4)cc23)cc1 | i | 20.6µM* | 13.0% | 9.2µM* | 5.8µM*
CCn1c(C)nc2cc(C(=O)N/N=C/c3ccc(O)c(O)c3O)ccc21 | i | -2.4% | -1.3% | i | 23.9%
COc1ccc(NS(=O)(=O)c2cc(NC(=O)c3sccc3C)ccc2N2CCOCC2)cc1 | i | u | 1.1% | 7.31µM* | u
CCC(=O)N(C(=O)CC)N1CCN(c2ccncc2S(=O)(=O)N2CCCCC2)CC1 | i | 0.5% | 0.7% | 0.0291µM* | 4.7%
CCn1nc(NC(=O)c2ccncc2)c2cc3cc(C)ccc3nc21 | i | u | 3.4% | i | 8.2µM*
CCc1nnc(NC(=O)CN2C(=O)N(C)C3(CCCCC3)C2=O)s1 | i | -4.5% | 2.0% | i | -1.7%
N#Cc1c(Nc2ccc(Cl)cc2)s[nH]c1=O | i | u | 2.5% | i | 18.4µM*
CCc1nc2c(OCC(N)=O)cccn2c1N(C)C(=O)c1cccs1 | i | x | 0.9% | i | x
CCCc1cc2c(OC(=O)CC)c(-c3ccc(C(=O)OCC)o3)c(=O)oc2cc1OC | i | u | 0.0% | i | 20.6µM*
Cc1nc(NCCN2CCOCC2)c2nnn(Cc3ccccc3Cl)c2n1 | 6.51µM* | 2.2% | 2.5%[38.3 µM] | i | 1.3%
O=C(Nc1nc(-c2cccs2)cs1)c1ccc([N+](=O)[O-])o1 | 20.6µM* | 7.31µM* | 0.9% | 6.51µM* | 2.91µM*
c1coc(-c2ccnc(-c3ccncc3)n2)c1 | i | -7.8% | 1.5% | i | -5.0%
Cc1cccc(-c2nc(SCCCOc3ccccc3Cl)n3[nH]c(=O)cc3n2)c1 | i | x | 5.9% | i | x
COc1ccc(CC(=O)Nc2cccc(-c3nnc(-c4ccccc4)o3)c2)cc1OC | u | 43.8% | x | u | 20.6µM*
NC(=NCCCCCCN=C(N)/N=C(\N)Nc1ccc(Cl)cc1)/N=C(\N)Nc1ccc(Cl)cc1 | u | 1.3µM*! | u | u | u
Cn1cc([N+](=O)[O-])c(C(=O)Nc2sc3c(c2C#N)CCC3)n1 | u | u | 6.8% | u | 3.66µM*
COc1ccc(S(=O)(=O)N2CCCCC2)cc1NC(=O)c1ccc([N+](=O)[O-])o1 | i | 2.91µM* | 4.9% | 18.4µM* | 2.31µM*
Cc1cc(C(=O)N2CCC(C(N)=O)CC2)c(C)o1 | i | 16.4µM* | -1.9% | i | 9.6%
O=C(Cc1ccccc1)Nc1ccccc1Sc1ccccc1 | i | -90.0% | 6.0% | i | -1.9%
O=C(C[C@H]1C[C@H]2c3cc(NS(=O)(=O)c4ccc(F)cc4)ccc3O[C@H]2[C@H](CO)O1)NCc1ccncc1 | i | x | -0.1% | i | x
COC(=O)Cn1c2ccc(OC)cc2c2nc3ccccc3nc21 | i | -1.7% | -2.2% | i | 1.5%
